Rows were chosen to be rich in hits. Some 2.4% of all compounds tested hit in one or more screens of this group.
Cruzain inh Det: cruzain (T. cruzi) inhibition with detergent | purified cruzain, Z-FR-AMC fluorescence, 0.01% Triton | hit rate 0.43% among 200,000 | P25779 | Potency, µM, most hits filed as inhibitors; note: nearly all actives have a fitted effect of over 40% in size
Target sequence (P25779 123-467 limits assumed): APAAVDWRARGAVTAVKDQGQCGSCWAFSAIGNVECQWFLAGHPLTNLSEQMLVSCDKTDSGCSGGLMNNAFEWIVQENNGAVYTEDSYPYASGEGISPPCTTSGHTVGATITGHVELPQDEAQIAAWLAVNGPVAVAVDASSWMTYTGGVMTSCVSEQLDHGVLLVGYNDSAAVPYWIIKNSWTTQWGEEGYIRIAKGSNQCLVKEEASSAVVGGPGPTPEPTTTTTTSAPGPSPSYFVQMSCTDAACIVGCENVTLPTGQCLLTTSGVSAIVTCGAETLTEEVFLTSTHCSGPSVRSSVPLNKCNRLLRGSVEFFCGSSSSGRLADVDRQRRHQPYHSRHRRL
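Sodium acetate buffer (100 mM, pH 5.5) containing 5 mM DTT and 0.01% Triton X-100 hosted 1.5 nM cruzain and test compound for 15 min at room temperature. Cleavage of 2 uM Z-FR-AMC was then tracked by fluorescence.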
Cruzain inh noDet: cruzain (T. cruzi) inhibition without detergent. P25779. purified cruzain, Z-FR-AMC fluorescence, no detergent. Potency, µM, most hits filed as inhibitors. hit rate 2.3% among 200,000. AID 1476; note: nearly all actives have a fitted effect of over 40% in size
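Detergent-free condition (0.00005% Triton X-100) in acetate buffer pH 5.5 with DTT. 1.5 nM enzyme and compound were pre-mixed 15 min, then 2 uM Z-FR-AMC substrate added; reaction progress from fluorescence change between first and third reads (60 s).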
A number is an active result; n = inactive; u = inconclusive; ! = a repeat was not active. Calls come from the whole dose curve; as a rule, active = well fitted curve in the direction sought with a large enough effect; inconclusive = small, poorly fitted or top-dose-only effect, or another doubt; inactive = no such curve, though single readings can be large; an effect the other way counts as inactive or inconclusive.

SMILES	Cruzain inh Det	Cruzain inh noDet
Cc1ccc(N2C(=O)c3cccc4c(Oc5ccccc5[N+](=O)[O-])ccc(c34)C2=O)c(C)c1	n	25.1µM
CS(=O)(=O)N1CCN(c2ccc(NC(=O)c3ccc(-c4ccc(Cl)cc4)o3)cc2)CC1	n	u
Cc1cccc2cc(C#N)c(SCC(=O)NCc3cccs3)nc12	n	6.3µM
Cc1ccccc1-n1c(SCC(=O)c2ccccc2)nnc1-c1ccc(F)cc1	n	n
CCN(CC)CC(=O)Nc1nc(-c2ccc(Cl)cc2)cs1	n	n
COc1cccc(-n2cc(C(=O)NCCc3ccc(C)cc3)c3ccccc3c2=O)c1	n	n
O=C(NNC(=O)c1ccccc1Br)c1cccc(Cl)c1	n	n
CCc1ccc(NCc2cc3ccc(OC)cc3n(CC(=O)Nc3cccc(Cl)c3C)c2=O)cc1	n	n
Cc1ccc(NC(=O)C2CCCN(S(=O)(=O)c3ccc4c(c3)oc(=O)n4C)C2)cc1Cl (configuration not stated)	n	n
CCc1ccc(-n2c(=O)c3cccnc3n2CC(=O)Nc2cc(OC)ccc2OC)cc1	n	n
COCCNC(=O)c1ccc2c(c1)N(Cc1cccc(Cl)c1)C(=O)c1ccccc1S2=O (configuration not stated)	n	n
CSC[C@@H]1NC(=S)N(c2ccc(C)cc2)C1=O	n	13µM
CN(C)c1ccc(N=Cc2nc(-c3ccccc3)oc2OC(=O)c2cccc(Cl)c2)cc1	n	20µM
COc1cc(OC)c(N(C)C(=O)c2cc3c(s2)-c2ccccc2OC3)cc1Cl	n	n
Cn1c(=O)n(C)c2cc(CNCc3ccc(F)cc3)ccc21	n	n
O=C1C(SCCO)=C(SCCO)C(=O)c2ccccc21	u	25.1µM!
Brc1ccc(-c2nn3c(Cc4ccccc4)nnc3s2)o1	n	n
C/C(=N\NC(N)=S)c1ccc(Cl)s1	0.56µM	0.25µM
CCC1CN(C(=O)C2CCN(S(=O)(=O)c3c(C)noc3/C=C/c3ccccc3F)CC2)c2cc(C)ccc2O1 (configuration not stated)	n	u
CCOc1ccccc1NC(=O)CCc1c(C)nc2c(c(C)nn2-c2ccccc2)c1C	n	n
O=C(NC(=S)Nc1ccccc1N1CCCC1)c1ccc([N+](=O)[O-])cc1	n	u
O=C(Nc1nc(-c2ccccc2)cs1)C1COc2ccccc2O1 (configuration not stated)	n	25µM
CCN(CC)S(=O)(=O)c1ccc(C(=O)OCC(=O)Nc2sc3c(c2C#N)CCCCC3)cc1	n	u
COc1cccc(C(=O)N/N=C/c2ccc(Oc3ccc([N+](=O)[O-])cn3)c(OC)c2)c1	n	n
N#Cc1c(NCCCO)nc(-c2ccco2)c2c1CCCC2	16µM	n
SMILES	Cruzain inh Det	Cruzain inh noDet
COC(=O)c1ccccc1NC(=O)c1ccc(-c2ccc(Br)cc2)o1	n	7.9µM
C=CCn1c(C)cc(C(=O)CSc2nc3ccccc3[nH]2)c1C	n	n
CCc1ccccc1NC(=O)Cn1nnc(C(=O)Nc2ccc(OC)c(OC)c2)c1N	n	n
Cc1cc(-c2csc(N)n2)c(C)n1-c1ccc(Cl)c(Cl)c1	n	12.6µM
COc1cc(C)c(CC/C(C)=C/C=C/C(C)=O)c(C)c1C	n	n
Cc1ccc(Nc2nc(-c3sc(NC(=O)c4ccco4)nc3C)cs2)cc1	n	n
CCOC(=O)c1c(NC(=O)CSc2nnc(-c3c[nH]c4ccccc34)n2CCOC)sc2c1CCCCC2	n	n
COc1ccc(NC(=O)CSc2nc3c(oc4ccccc43)c(=O)n2Cc2ccco2)cc1Cl	n	n
CCS(=O)(=O)NCCc1csc2nc(-c3ccc(OC)cc3)nn12	n	n
COc1ccc(CNC(=O)c2ccc3c(c2)N(Cc2ccccc2F)C(=O)c2ccccc2S3(=O)=O)cc1	n	25µM
Clc1ccc(Oc2ncnc3oc(-c4ccccc4)cc23)cc1	n	20µM
CSc1ccc(Cl)c(C(=O)OCC(=O)NCc2ccco2)c1	n	n
COc1ccc(Cl)cc1NC(=O)C(=O)N/N=C/c1cc(C)n(-c2ccc(C)cc2)c1C	n	13µM
CCOc1cccc(C(=O)Nc2nc(-c3ccc(S(=O)(=O)N4CCOCC4)cc3)cs2)c1	n	u
O=C(Cc1ccc(Cl)cc1)Nc1ccc2oc(-c3ccccc3F)nc2c1	n	7.9µM
CCOc1ccc2nc(N3CCCC(C(=O)NCCc4ccc(OC)cc4OC)C3)sc2c1 (configuration not stated)	n	u
Cc1noc(C)c1-c1nc(N2CCN(C)CC2)c2ccccc2n1	n	n
COc1cccc(NC(=O)Cn2c(=O)n(CCC(=O)NCCc3ccc(Cl)cc3)c(=O)c3ccccc32)c1	n	n
Cc1cc(C(=O)COC(=O)c2ccc(O)cc2)c(C)n1CC1COc2ccccc2O1 (configuration not stated)	n	25µM
CCNc1ncc2nc(C)c(=O)n(Cc3ccc(F)cc3)c2n1	n	n
COc1c(Cl)cc(Cl)cc1/C=C/C(=O)c1ccc(NC(=O)c2cccs2)cc1	n	32µM
CCCN(C(=O)c1ccc2c(=O)n3c(nc2c1)CCCCC3)c1cccc(Cl)c1	n	u
CCOC(=O)C1=C(CSc2nc(-c3ccccc3)ccc2C#N)OC(N)=C(C#N)C1c1ccccc1 (configuration not stated)	n	25µM
COc1cc(/C=N/NC(N)=S)ccc1OCC(=O)Nc1ccc(C)cc1	2.5µM	u
O=C(NCCc1ccccc1)c1ccc(Cl)c([N+](=O)[O-])c1	n	n
SMILES	Cruzain inh Det	Cruzain inh noDet
O=C(CNC(=O)c1ccccc1)NCCc1nc2ccccc2[nH]1	n	n
Cc1cccc(N=C2NC(=O)/C(=C/c3cccs3)S2)c1	n	u
O=C(Cn1cnc2cc([N+](=O)[O-])ccc2c1=O)Nc1ccc2c(c1)CCC2	n	16µM
COc1ccc(CCNC(=O)CSc2nc3ccccc3nc2Cc2ccc(C)cc2)cc1OC	n	u
Cc1ccc(NC(=O)Cn2c(=O)n(Cc3ccccc3)c(=O)c3sc4ccccc4c32)cc1	n	n
CCOc1ccc(C2=C(C=C(C#N)C#N)C(c3ccccc3)c3ccccc3O2)cc1 (configuration not stated)	n	10µM
CCOC(=O)n1c(=O)oc2ccccc21	n	n
c1ccc2c(c1)CCN2CCN1CCc2ccccc21	n	10µM
Cc1ccccc1Nc1sc(C(=O)c2ccccc2)c(N)c1C(=O)NCc1ccc(Cl)cc1	n	5µM
CCc1ccc(S(=O)(=O)c2nnn3c2nc(Nc2ccc(C)c(Cl)c2)c2sccc23)cc1	n	n
Oc1ccc(Br)cc1-c1cc(-c2ccccc2)n[nH]1	n	n
CN1C(=O)C2(c3ccccc31)N(c1ccccc1)C(=O)CS2(=O)=O (configuration not stated)	n	u
Cc1cccc(NC(=S)N(Cc2cccs2)Cc2cc3cc(C)cc(C)c3[nH]c2=O)c1	n	25µM
O=C(CN1C(=O)C2(SCC(=O)N2c2ccc(F)c(F)c2)c2ccccc21)Nc1cccc(Cl)c1 (configuration not stated)	n	u
CCOC(=O)c1ccc(NC(=O)Cn2cc(C(=O)C3CC3)c3ccccc32)cc1	n	n
CC(=O)Nc1cccc(-c2csc(Nc3ccc(C)cn3)n2)c1	n	n

Screening results: PubChem, National Center for Advancing Translational Sciences (NCATS)
